Results from PubChem BioAssay AID1159580 (chemical genetic matrix, 2015).
Among all 5,500 compounds or so, about 2,000 (36%) were called active. Not shown: some 18% with an inconclusive outcome. Rule as the data show it: active = normalized growth mostly below about 0.91 (no sharp cut-off); inconclusive = no clear call, values can overlap the other calls; inactive = mostly above about 0.92. Some of the results follow.

Test: chemical genetic growth profiling, strain panel (AID 1159580);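 also: tested at 20 µM; growth read once vehicle control cultures reached saturation at 30 °C; 1 = growth at the plate median or of vehicle wells; lower values mean less growth of the strain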
Conditions: growth OD

Measured: normalized growth

O=C(O[C@@H]1Cc2c(O)cc(O)cc2O[C@@H]1c1cc(O)c(O)c(O)c1-c1c([C@H]2Oc3cc(O)cc(O)c3C[C@H]2O)cc(O)c(O)c1O)c1cc(O)c(O)c(O)c1
inactive: S. cerevisiae deletion strains, locus YJL187C, strain SWE1, active compounds read low 0.981 | S. cerevisiae deletion strains, locus YKL009W, strain mrt4, active compounds read low 1.08 | S. cerevisiae deletion strains, locus YKL068W, active compounds read low 1.03 | S. cerevisiae deletion strains, locus YKL085W, strain MDH1 (second series), active compounds read low 0.994 | S. cerevisiae deletion strains, locus YKL085W, strain MDH1, active compounds read low 0.994 | S. cerevisiae deletion strains, locus YKL160W, strain elf1, active compounds read low 0.968 | S. cerevisiae deletion strains, locus YKR026C, strain gcn3, active compounds read low 1.03 | S. cerevisiae deletion strains, locus YKR091W, strain srl3, active compounds read low 1.02 | S. cerevisiae deletion strains, locus YLL001W, strain dnm1, active compounds read low 0.986 | S. cerevisiae deletion strains, locus YLL026W, active compounds read low 1.03 | S. cerevisiae deletion strains, locus YLL041C, strain sdh2, active compounds read low 1.04 | S. cerevisiae deletion strains, locus YLR027C, strain aat2, active compounds read low 1 | S. cerevisiae deletion strains, locus YLR221C, strain rsa3, active compounds read low 0.989 | S. cerevisiae deletion strains, locus YLR258W, strain gsy2, active compounds read low 1.02 | S. cerevisiae deletion strains, locus YLR262C, strain YPT6 (second series), active compounds read low 0.89 | S. cerevisiae deletion strains, locus YLR320W, strain mms22, active compounds read low 1.01 | S. cerevisiae deletion strains, locus YLR342W, strain FKS1, active compounds read low 0.957 | S. cerevisiae deletion strains, locus YLR357W, strain rsc2, active compounds read low 0.9 | S. cerevisiae deletion strains, locus YLR370C, strain arc18, active compounds read low 1 | S. cerevisiae deletion strains, locus YLR384C, strain iki3, active compounds read low 1.02 | S. cerevisiae deletion strains, locus YML120C, strain ndi1, active compounds read low 1 | S. cerevisiae deletion strains, locus YMR078C, strain ctf18, active compounds read low 0.927 | S. cerevisiae deletion strains, locus YMR125W, strain sto1, active compounds read low 1.04 | S. cerevisiae deletion strains, locus YMR129W, active compounds read low 1.02 | S. cerevisiae deletion strains, locus YMR205C, strain PFK2, active compounds read low 0.978 | S. cerevisiae deletion strains, locus YMR231W, strain pep5, active compounds read low 0.942 | S. cerevisiae deletion strains, locus YNL071W, strain lat1, active compounds read low 1.02 | S. cerevisiae deletion strains, locus YNL248C, strain rpa49, active compounds read low 1.02 | S. cerevisiae deletion strains, locus YNL250W, strain rad50, active compounds read low 0.963 | S. cerevisiae deletion strains, locus YNL271C, strain bni1, active compounds read low 0.974 | S. cerevisiae deletion strains, locus YNL298W, strain CLA4, active compounds read low 1 | S. cerevisiae deletion strains, locus YNL322C, strain KRE1 (second series), active compounds read low 1.03 | S. cerevisiae deletion strains, locus YNR049C, strain mso1, active compounds read low 1.03 | S. cerevisiae deletion strains, locus YOL012C, strain htz1 0.228 | S. cerevisiae deletion strains, locus YOR001W, strain rrp6, active compounds read low 0.981 | S. cerevisiae deletion strains, locus YOR070C, strain gyp1, active compounds read low 0.972 | S. cerevisiae deletion strains, locus YOR080W, strain dia2, active compounds read low 1.02 | S. cerevisiae deletion strains, locus YOR083W, strain WHI5, active compounds read low 0.937 | S. cerevisiae deletion strains, locus YOR265W, strain rbl2, active compounds read low 0.984 | S. cerevisiae deletion strains, locus YOR270C, strain vph1, active compounds read low 0.977 | S. cerevisiae deletion strains, locus YOR290C, strain snf2, active compounds read low 0.989 | S. cerevisiae deletion strains, locus YPL078C, strain atp4, active compounds read low 0.99 | S. cerevisiae deletion strains, locus YPL106C, strain sse1, active compounds read low 0.941 | S. cerevisiae deletion strains, locus YPL240C, strain hsp82, active compounds read low 1 | S. cerevisiae deletion strains, locus YPR119W, strain clb2, active compounds read low 0.981 | S. cerevisiae deletion strains, locus YPR141C, strain kar3, active compounds read low 0.988
active: S. cerevisiae deletion strains, locus YJL187C, strain SWE1 (second series), active compounds read low 0.0786 | S. cerevisiae deletion strains, locus YKL190W, strain CNB1, active compounds read low 0.0679 | S. cerevisiae deletion strains, locus YKR001C, strain vps1, active compounds read low 0.487 | S. cerevisiae deletion strains, locus YLR039C, strain RIC1, active compounds read low 0.136 | S. cerevisiae deletion strains, locus YLR058C, strain SHM2, active compounds read low 0.0917 | S. cerevisiae deletion strains, locus YLR102C, strain apc9, active compounds read low 0.885 | S. cerevisiae deletion strains, locus YLR262C, strain YPT6, active compounds read low 0.222 | S. cerevisiae deletion strains, locus YLR268W, strain sec22, active compounds read low 0.225 | S. cerevisiae deletion strains, locus YLR330W, strain CHS5, active compounds read low 0.488 | S. cerevisiae deletion strains, locus YLR371W, strain rom2, active compounds read low 0.667 | S. cerevisiae deletion strains, locus YLR418C, strain cdc73, active compounds read low 0.238 | S. cerevisiae deletion strains, locus YML016C, strain PPZ1, active compounds read low 0.0734 | S. cerevisiae deletion strains, locus YML032C, strain rad52, active compounds read low 0.808 | S. cerevisiae deletion strains, locus YML124C, strain tub3, active compounds read low 0.733 | S. cerevisiae deletion strains, locus YMR058W, strain fet3, active compounds read low 0.455 | S. cerevisiae deletion strains, locus YMR223W, strain ubp8, active compounds read low 0.571 | S. cerevisiae deletion strains, locus YMR263W, strain SAP30, active compounds read low 0.386 | S. cerevisiae deletion strains, locus YMR307W, strain GAS1, active compounds read low 0.343 | S. cerevisiae deletion strains, locus YNL067W, strain RPL9B, active compounds read low 0.138 | S. cerevisiae deletion strains, locus YNL128W, strain TEP1, active compounds read low 0.0913 | S. cerevisiae deletion strains, locus YNL153C, strain GIM3, active compounds read low 0.201 | S. cerevisiae deletion strains, locus YNL209W, strain ssb2, active compounds read low 0.822 | S. cerevisiae deletion strains, locus YNL233W, strain BNI4, active compounds read low 0.299 | S. cerevisiae deletion strains, locus YNL307C, strain MCK1, active compounds read low 0.831 | S. cerevisiae deletion strains, locus YNR052C, strain pop2, active compounds read low 0.246 | S. cerevisiae deletion strains, locus YOL006C, strain TOP1, active compounds read low 0.168 | S. cerevisiae deletion strains, locus YOL147C, strain pex11, active compounds read low 0.662 | S. cerevisiae deletion strains, locus YOR061W, strain CKA2, active compounds read low 0.163 | S. cerevisiae deletion strains, locus YOR069W, strain VPS5, active compounds read low 0.128 | S. cerevisiae deletion strains, locus YOR106W, strain vam3, active compounds read low 0.817 | S. cerevisiae deletion strains, locus YOR136W, strain idh2, active compounds read low 0.645 | S. cerevisiae deletion strains, locus YOR144C, strain elg1, active compounds read low 0.774 | S. cerevisiae deletion strains, locus YOR184W, strain ser1, active compounds read low 0.346 | S. cerevisiae deletion strains, locus YOR316C, strain cot1, active compounds read low 0.863 | S. cerevisiae deletion strains, locus YPL051W, strain arl3, active compounds read low 0.822 | S. cerevisiae deletion strains, locus YPR163C, strain tif3, active compounds read low 0.756 | S. cerevisiae deletion strains, locus YPR167C, strain met16, active compounds read low 0.785 | S. cerevisiae deletion strains, strain wtn01, active compounds read low 0.335 | S. cerevisiae strains, strain wild type, active compounds read low 0.0644
